# Reference: PubChem BioAssay (EPA / NIEHS)
# Active and inactive are the calls of the source. How the source made its calls: active means hit-call score of the fitted dose curve at least 0.9, where 1 is the maximum; inactive means score below 0.9.
# Assay: APR_HepG2_MitoMembPot_24hr: Apredica 24-hour HepG2 Assay for Mitochondrial Membrane Potential (AID 2282911)
# Conditions: imaging, actives raise or lower the signal
# Procedure, shortened: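 HepG2 human liver cells were exposed 24 hr to compounds at 0.39–200 uM (final DMSO 0.5% v/v) in duplicate. MitoTracker Red CMXRos (250 nM, 30 min) was loaded before formaldehyde fixation; fluorescence was imaged by ArrayScan HCS and fitted bidirectionally versus DMSO.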
Structure (SMILES),outcome,AC50
CC#C[C@]1(O)CC[C@H]2[C@@H]3CCC4=CC(=O)CCC4=C3[C@@H](c3ccc(N(C)C)cc3)C[C@@]21C,inactive,–
O=c1c(-c2ccc(O)cc2)coc2cc(O)ccc12,inactive,–
CCCOc1sc(C(=O)N2CCC(c3cc(CN)ccc3F)CC2)c(C)c1Br,–,7.27 µM (active)
Cc1cc(C)c(O)c(C)c1,inactive,–
CCCCC[C@H](O)CC(=O)CCc1ccc(O)c(OC)c1,inactive,–
O=C(/C=C/c1ccc(O)cc1)CC(=O)/C=C/c1ccc(O)cc1,inactive,–
CCc1nn(C2CCCCC2)c2cc(C3(C#N)CCC(C(=O)O)CC3)ccc12 (stereo not given),inactive,–
CCc1ccc(CCOc2ccc(CC3SC(=O)NC3=O)cc2)nc1 (stereo not given),inactive,–
Oc1cccc(O)c1,inactive,–
CN1CCN(c2ccccc2/C=C2\SCCN(c3ccc(Cl)c(Cl)c3)C2=O)CC1,–,53.6 µM (active)
